FMDV inh: blocks foot and mouth disease virus | Potency, µM (highest dose often 57.9 µM), for the others: at the highest dose activity change, negative = inhibition, hits mostly inhibitors | 410,000 tested, 1.2% active | FMDV antiviral cell-based qHTS; calls by dose curve; tested in HEK293T cells; also: read-out not given here; nearly all actives have a fitted effect of over 45% in size
Marburg entry inh: inhibitors of Marburg virus binding or cell entry; Potency, µM (highest dose often 37.8 µM), without a hit: top-dose activity change, negative = inhibition, actives largely listed as inhibitors; Marburg virus pseudotyped entry inhibition, cell reporter; 300,000 tested, 1.8% active; calls by dose curve; tested in HEK293 cells
Sm TGR inh: S. mansoni TGR enzyme inhibition; Q962Y6; purified TGR, DTNB reduction, TNB absorbance 405 nm; Potency, µM (highest dose often 114 µM), for inactives: top-dose activity change, negative = inhibition, hits mostly inhibitors; 360,000 tested, 3% active; active = well fitted inhibition curve with a large enough effect; inconclusive = small, poorly fitted or top-dose-only effect; inactive = no such curve, though single readings can be large or run the other way; also: nearly all actives have a fitted effect of over 60% in size
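First, TGR (20 nM dispensed) and NADPH were mixed with compound. Second, a 15 min room-temperature incubation followed. Third, further NADPH and then DTNB were added to start the reaction. Finally, TNB absorbance was monitored kinetically.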
VACV mCherry inh: inhibitors of vaccinia virus infection (mCherry reporter signal). Vaccinia virus mCherry reporter infection, fluorescence. Potency, µM (highest dose often 36.5 µM), for the others: at the highest dose activity change, negative = inhibition, usual class: inhibitors. 310,000 tested, 0.63% active; calls by dose curve; tested in A549 cells; also: nearly all actives have a fitted effect of over 35% in size
LASV entry inh: blocks Lassa virus binding to or entry into cells. Lassa virus pseudotype entry inhibition, cell reporter. Potency, µM (titrated, usually from 37.9 µM), for the others: at the top dose activity change, negative = inhibition, hits mostly inhibitors. 300,000 tested, 1.2% active. AID 540256; calls by dose curve; tested in HEK293 cells; also: nearly all actives have a fitted effect of over 50% in size
VACV Venus inh: inhibitors of vaccinia virus (Venus reporter). Vaccinia virus Venus reporter expression, fluorescence. Potency, µM (top dose mostly 36.5 µM), without a hit: top-dose activity change, negative = inhibition, usual class: inhibitors. 330,000 tested, 0.46% active. AID 720580; calls by dose curve; tested in A549 cells; also: nearly all actives have a fitted effect of over 30% in size
* = called active by the depositor; [ ] = another dose, or the depositor's remark. In the library only some 5.4% were active in any assay of this set; here they are far more common. % is scaled to controls: 0 for no effect and ±100 for the full control effect; potency is read from the fitted curve at half-maximal effect.

Screening O=C(CN1C(=O)c2ccccc2S1(=O)=O)c1ccc2c(c1)OCCO2 returned FMDV inh 3.5µM* and Sm TGR inh 19%.
For CCOC(=O)C(CC)N1CCN(Cc2ccc(F)cc2)C(=O)C1=O (stereo not drawn) the results were FMDV inh -25%, Sm TGR inh 0%, VACV mCherry inh -3%, LASV entry inh 8%[46.1 µM] and VACV Venus inh 2%.
Screening Cc1ccc2cccc(NC(=O)c3ccc(-c4cccc(Cl)c4Cl)o3)c2n1 returned FMDV inh -11%, Marburg entry inh 0%[46.1 µM], Sm TGR inh 0%, VACV mCherry inh -3%, LASV entry inh -3%[46.1 µM] and VACV Venus inh 4%.
`O=[N+]([O-])c1cc([N+](=O)[O-])c2cc3ccccc3nc2c1` gave FMDV inh 28µM*, Marburg entry inh inconclusive, Sm TGR inh 3.5µM*, VACV mCherry inh inconclusive, LASV entry inh inconclusive and VACV Venus inh -6%.
CCOc1ccc2c(c1)NC(c1cccs1)=NC(c1ccc(F)cc1)=N2 was read as FMDV inh -18%, Marburg entry inh 1%[46.1 µM], Sm TGR inh -4%, VACV mCherry inh -9%, LASV entry inh 1%[46.1 µM] and VACV Venus inh -11%.
For COC(=O)c1c(NC(=O)CSc2ncnc3ccccc23)sc(C)c1C the results were FMDV inh -20%, Marburg entry inh 3%[46.1 µM], VACV mCherry inh 0%, LASV entry inh inconclusive and VACV Venus inh -8%.
Screening Cc1nn(C)c(C)c1/C=C(/C(=O)C(C)(C)C)n1cncn1 returned FMDV inh -15%, Marburg entry inh inconclusive, Sm TGR inh inconclusive, VACV mCherry inh -14%, LASV entry inh inconclusive and VACV Venus inh -1%.
For COc1cc(NS(=O)(=O)c2cnc(N)nc2)cc(OC)c1 the results were FMDV inh -8%, Sm TGR inh -1%, VACV mCherry inh -2%, LASV entry inh 1%[46.1 µM] and VACV Venus inh -7%.
COc1ccc(OC)c(S(=O)(=O)N2CCN(c3ccccc3)CC2)c1 was read as FMDV inh 5% and Sm TGR inh -4%.
`CC(=O)N1N=C(c2ccccc2)OC1c1ccc([N+](=O)[O-])s1` (stereo not drawn) gave FMDV inh -20%, Marburg entry inh -9%[46.1 µM], Sm TGR inh 32µM*, VACV mCherry inh inactive and VACV Venus inh -6%.
Screening O=C(NN1C(=O)/C(=C/C=C/c2ccco2)SC1=S)c1ccncc1 returned FMDV inh 0%, Marburg entry inh inconclusive, Sm TGR inh 3.2µM*, VACV mCherry inh -10%, LASV entry inh -27%[46.1 µM] and VACV Venus inh 18%.
Screening COc1ccc(/C=C2/C(=O)ON=C2c2ccccc2)cc1OC returned FMDV inh 22µM*, Marburg entry inh 2%[46.1 µM], Sm TGR inh inconclusive, VACV mCherry inh -8%, LASV entry inh -5% and VACV Venus inh 0%.
For Cc1nc2sc(C(=O)Nc3ccc(F)cc3)c(N)c2c(-c2ccc(Br)cc2)c1C(=O)Nc1ccc(Cl)cc1 the results were FMDV inh 10%, Marburg entry inh inconclusive, Sm TGR inh -2%, VACV mCherry inh 3%, LASV entry inh 0%[46.1 µM] and VACV Venus inh -20%.
`COc1ccc(-c2ccc(NC(=O)c3ccco3)cc2)nn1` gave FMDV inh 11µM*, Marburg entry inh inconclusive, Sm TGR inh 50µM*, VACV mCherry inh -16%, LASV entry inh inconclusive and VACV Venus inh 2%.
For C[C@@H]1O[C@@H](O[C@@H]2C=C3CC[C@@H]4C(CC[C@]5(C)[C@@H](c6ccc(=O)oc6)CC[C@]45O)[C@@]3(C)CC2)[C@H](O)[C@H](O)[C@H]1O (stereo partly drawn) the results were FMDV inh inconclusive, Sm TGR inh -29%, VACV mCherry inh 32µM* and VACV Venus inh inconclusive.
For O=C(c1ccc2c(c1)OCO2)C1CCCN(C2CCN(CCc3ccccc3)CC2)C1 (stereo not drawn) the results were FMDV inh -8%, Marburg entry inh 7.1µM*, Sm TGR inh 0%, VACV mCherry inh inactive, LASV entry inh inconclusive and VACV Venus inh -24%.
`COc1ccccc1NC(=O)c1c(NCc2ccc(C)o2)sc2c1CCC(C)C2` (stereo not drawn) gave FMDV inh -14%, Sm TGR inh 32µM*, VACV mCherry inh 0%, LASV entry inh 27%[46.1 µM] and VACV Venus inh -13%.
For CCOc1cc(CN2CCN(Cc3ccc(C)o3)C(CCO)C2)ccc1OC (stereo not drawn) the results were FMDV inh -8%, VACV mCherry inh -3% and VACV Venus inh -6%.

Compound activity (PubChem)
